Calls of active or inactive are those of the source.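 How the source made its calls, unless noted: active means fluorescence slope higher than the sample average by over 3 SD (cut at about -0.22 in these data, passing the limit was not always enough); inactive means the rest.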
What was measured:
[1] = inhibitors of TNFa-induced NFkB p65 translocation, primary screen, imaging, HUVEC, MLSMR starter and 10KST1 sets (AID 438;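 active means inhibition above 20% together with a positive visual image hit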;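 further: compound added about 3h40 before a 20 min TNFalpha stimulation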;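 on inhibition: signal is the nuclear over cytoplasmic p65 intensity ratio per well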); conditions: HUVEC TNFa-induced p65 nuclear translocation; cell count: measured here: nuclei count (cytotoxicity indicator), at 2.08 µM; inhibition: at 2 µM, stronger effect = higher value, 0% TNFa-plus-vehicle, 100% no-TNFa wells
[2] = reduction of polyQ htt aggregates in cells – imaging, exon1htt(103Q)mCFP cells, high-content imaging, primary screen (AID 483;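 active means visual image review flags a hit and inhibition of aggregation exceeds 20%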;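 further: compound exposure lasted 3 days before fixation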;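 on nuclei count: percent of the per-plate median nuclei count of sample wells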); conditions: exon1htt(103Q)mCFP cell line, aggregate imaging, at 2 µM; inhibition of aggregation: stronger effect = higher value; nuclei count: measured here: cell count, toxicity
[3] = endothelial E-selectin expression blockers – imaging, HUVEC, immunofluorescence, MLSMR starter and 10KST1 sets, primary screen (AID 487;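 active means visually confirmed hit in the image check and inhibition above 20%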;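 on inhibition: signal is fraction of cell area covered by stained E-selectin grains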;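 on nuclei count: 100% = median nuclei count of all wells on the same plate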); conditions: HUVEC TNFalpha-induced E-selectin immunofluorescence imaging, at 2 µM; inhibition: stronger effect = higher value; nuclei count: measured here: cell number, toxicity
[4] = target: Voltage-gated potassium channel subunit beta-2 (Rattus norvegicus) (UniProt P62483); experiment: inhibitors of rat Kvbeta2 reductase activity – biochemical, NADPH fluorescence, primary screen (AID 622); conditions: recombinant KvBeta, 4-cyanobenzaldehyde reduction, at 10 µM, stronger effect = higher value;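 further: slope of raw intensity against log time taken from 70 to 1610 s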
Sequence of Voltage-gated potassium channel subunit beta-2 (Rattus norvegicus) (P62483 whole entry, looked up): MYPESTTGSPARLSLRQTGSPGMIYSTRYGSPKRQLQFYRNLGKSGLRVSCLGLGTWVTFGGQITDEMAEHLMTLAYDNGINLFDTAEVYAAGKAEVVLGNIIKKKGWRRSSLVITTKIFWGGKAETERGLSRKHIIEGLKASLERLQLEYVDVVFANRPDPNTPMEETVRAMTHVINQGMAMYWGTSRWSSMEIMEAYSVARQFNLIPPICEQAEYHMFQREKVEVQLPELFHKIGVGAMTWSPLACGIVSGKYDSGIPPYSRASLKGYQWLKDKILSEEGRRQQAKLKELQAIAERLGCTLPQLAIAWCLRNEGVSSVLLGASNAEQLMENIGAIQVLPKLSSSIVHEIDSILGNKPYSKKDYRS

[5] = target: Voltage-gated potassium channel subunit beta-2 (Rattus norvegicus) (UniProt P62483); experiment: enhancers of rat Kvbeta2 NADPH turnover – biochemical, NADPH fluorescence, primary screen (AID 623;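 active means NADPH fluorescence slope more negative than the mean of all samples by about 3 SD, 99.7% confidence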;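 further: fluorescence intensity change per second fitted from 20 to 320 s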); conditions: Recombinant KvBeta, NADPH fluorescence decrease slope, 10 min; at 10 µM; stronger effect = lower value
[6] = target: Alpha-2C adrenergic receptor (Homo sapiens) (UniProt P18825); experiment: compounds altering alpha2C-coupled GIRK flux – cell-based, HEK293 alpha2C/GIRK1/2, thallium flux, primary screen (AID 624;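 active means fluorescence slope after compound addition differing from the mean of all screened samples at 99.7% confidence, in either direction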;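 further: slope of fluorescence ratio to pre-addition baseline per second over 15 to 24 s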); conditions: thallium flux BTC fluorescence, at 10 µM, actives lie on both sides
Sequence of Alpha-2C adrenergic receptor (Homo sapiens) (P18825 whole entry, looked up): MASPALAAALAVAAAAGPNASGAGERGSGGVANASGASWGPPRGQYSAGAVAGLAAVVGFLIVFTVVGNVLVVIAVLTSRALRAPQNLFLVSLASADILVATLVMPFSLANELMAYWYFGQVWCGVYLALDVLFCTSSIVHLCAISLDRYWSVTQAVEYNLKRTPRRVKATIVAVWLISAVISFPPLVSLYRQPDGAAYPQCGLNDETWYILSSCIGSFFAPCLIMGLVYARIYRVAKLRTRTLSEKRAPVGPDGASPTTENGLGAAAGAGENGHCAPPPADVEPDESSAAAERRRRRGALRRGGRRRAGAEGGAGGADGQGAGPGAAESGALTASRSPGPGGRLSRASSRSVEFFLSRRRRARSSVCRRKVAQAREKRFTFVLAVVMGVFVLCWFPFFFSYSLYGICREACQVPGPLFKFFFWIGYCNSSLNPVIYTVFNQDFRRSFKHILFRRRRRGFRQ

[7] = blockers of RIG-like receptor reporter activation – cell-based, Sendai virus stimulus, luciferase, 10K MLSCN set, TLR/RLR signaling modifier project, primary screen (AID 602276;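 active means inhibition at or above 50% at 10 µM; inactive means inhibition below 50%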;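 further: firefly luciferase from ISG56 promoter only with Renilla not read in this screen; 0% = Sendai virus plus DMSO and 100% = medium plus DMSO without virus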); conditions: HEK293 RL24 IRF3 luciferase reporter, at 10 µM, stronger effect = higher value
[8] = TLR3 IRF3 reporter activation blockers – cell-based, poly I:C stimulus, luciferase, 10K MLSCN set, primary screen (AID 602277;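 active means inhibition of the reporter signal at or above 50%; inactive means inhibition below 50%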); conditions: HEK293-TLR3 RL24 IRF3 luciferase reporter, at 10 µM, stronger effect = higher value

Structure (SMILES) | cell count [1] | inhibition [1] | inhibition of aggregation [2] | nuclei count [2] [%] | inhibition [3] | nuclei count [3] [%] | fluorescence slope [4] | NADPH fluorescence slope [5] | slope [6] | inhibition [7] | inhibition [8]
COc1cccc(C2=NOC(C(=O)N3CCc4ccccc4C3)C2)c1 (stereo not drawn) | 606 | 4.7% (inactive) | 11% (inactive) | 97.3 | 10.4% (inactive) | 107 | -0.605 (inactive) | -4.1e-05 (inactive) | 0.00592 (inactive) | -5.64% (inactive) | -15% (inactive)
Cc1ccc(C)c(NC(=O)CSc2nnc(-c3ccccc3)o2)c1 | 613 | -6% (inactive) | 18.9% (inactive) | 89.2 | -45.1% (inactive) | 104 | -0.543 (inactive) | 8.3e-06 (inactive) | 0.00712 (inactive) | 10% (inactive) | 29.3% (inactive)
Cc1ccc(Cc2c(C)nc3c(C(=O)O)cnn3c2C)cc1 | 327 | 7.7% (inactive) | 1.1% (inactive) | 108 | -4.3% (inactive) | 105 | -0.376 (inactive) | -1.4e-05 (inactive) | 0.0026 (inactive) | 3.97% (inactive) | 19.3% (inactive)
COC(=O)c1ccccc1NC(=O)N1CCCC1 | 380 | -0.9% (inactive) | 0.5% (inactive) | 99.5 | -45.5% (inactive) | 115 | -0.434 (inactive) | -3.7e-06 (inactive) | 0.00581 (inactive) | -4.5% (inactive) | 0.116% (inactive)
CCOC(=O)c1ccc(NS(=O)(=O)c2ccc3c(c2)oc(=O)n3C)cc1 | 467 | 1.3% (inactive) | 25.3% (inactive) | 72.9 | 10.3% (inactive) | 107 | -0.602 (inactive) | -1.1e-05 (inactive) | 0.00688 (inactive) | -7.08% (inactive) | 14% (inactive)
CCn1cc(C(=O)NCCCOC)c(=O)c2cc(S(=O)(=O)N(C)C3CCCCC3)ccc21 | 559 | -15.1% (inactive) | 18.2% (inactive) | 74.5 | -38.4% (inactive) | 100 | -0.678 (inactive) | 5.7e-06 (inactive) | 0.00665 (inactive) | 6.58% (inactive) | 28.2% (inactive)
O=C(c1ccc2c(c1)c(=O)oc1ccccc12)N1CCCCC1 | 206 | 0.3% (inactive) | 15.8% (inactive) | 87.8 | 19.4% (inactive) | 90.7 | -0.363 (inactive) | 1.9e-05 (inactive) | 0.00354 (inactive) | -50.7% (inactive) | -130% (inactive)
CC(=O)c1ccc(OC(=O)c2cccs2)cc1 | 305 | 3.8% (inactive) | -6.3% (inactive) | 99.1 | -41.6% (inactive) | 105 | -0.498 (inactive) | -1.8e-05 (inactive) | 0.00631 (inactive) | -3.03% (inactive) | 22.4% (inactive)
Cc1ccccc1-n1nnnc1SCC(=O)Nc1ccc(S(=O)(=O)N2CCCC2)cc1 | 675 | -5.5% (inactive) | 11% (inactive) | 96.4 | -1% (inactive) | 110 | -0.534 (inactive) | 1.4e-05 (inactive) | 0.00566 (inactive) | 23.8% (inactive) | 24.1% (inactive)
CCc1[nH]nc2c1C(c1cccc(OC(=O)N3CCOCC3)c1)C(C#N)=C(N)O2 (stereo not drawn) | 393 | -20.5% (inactive) | -8.9% (inactive) | 98.5 | 9.4% (inactive) | 87.2 | -0.563 (inactive) | -2e-05 (inactive) | 0.00573 (inactive) | 20.6% (inactive) | 22.7% (inactive)
COc1ccc(CN(Cc2cc3cc4c(cc3[nH]c2=O)OCO4)C(=O)NC2CCCCC2)cc1 | 337 | 7.6% (inactive) | 38.7% (inactive) | 73.1 | -75.9% (inactive) | 99.3 | -0.368 (inactive) | -5.1e-05 (inactive) | 0.0053 (inactive) | 5.31% (inactive) | -1.61% (inactive)
O=C(COC(=O)c1ccccc1O)Nc1ccc(OC(F)F)cc1 | 674 | 5.1% (inactive) | -8.4% (inactive) | 103 | -64.8% (inactive) | 136 | -0.543 (inactive) | 7.7e-06 (inactive) | 0.00583 (inactive) | -13.8% (inactive) | -42.2% (inactive)
O=c1[nH]c2ccc(Br)cc2c(-c2ccccc2)c1N1CCOCC1 | 728 | -8% (inactive) | -1.1% (inactive) | 88.6 | -12% (inactive) | 119 | -0.396 (inactive) | 2.9e-05 (inactive) | 0.00458 (inactive) | -7.49% (inactive) | -16.4% (inactive)
Cc1nn(-c2ccc(F)cc2)c2sc(C(=O)O)cc12 | 354 | 4.7% (inactive) | 3.7% (inactive) | 86.9 | -87.2% (inactive) | 117 | -0.447 (inactive) | -0.00011 (inactive) | 0.00627 (inactive) | 13.2% (inactive) | 24% (inactive)
C/C=C(\C)c1nnc(NC(=O)OCC)s1 | 743 | -5% (inactive) | -16% (inactive) | 115 | -52% (inactive) | 110 | -0.342 (inactive) | -5.8e-05 (inactive) | 0.00534 (inactive) | -36.1% (inactive) | -51.1% (inactive)
C=CCc1cccc2cc(C(=O)NCc3cccnc3)c(=O)oc12 | 329 | 3.5% (inactive) | -4.3% (inactive) | 101 | 4.6% (inactive) | 117 | -0.437 (inactive) | 1.5e-05 (inactive) | 0.00312 (inactive) | -3.91% (inactive) | 20.3% (inactive)
O=C1C(C=NCCCn2ccnc2)=C(O)c2ccccc21 | 422 | 5.8% (inactive) | -8.1% (inactive) | 104 | -50.8% (inactive) | 113 | -0.589 (inactive) | -2.7e-05 (inactive) | 0.0063 (inactive) | 9.44% (inactive) | 37.1% (inactive)
CCOC(=O)N1CCN(C(=O)CSc2nnc(Cc3ccccc3)o2)CC1 | 645 | -6.9% (inactive) | 10.1% (inactive) | 123 | -53.8% (inactive) | 102 | -0.525 (inactive) | -3.6e-05 (inactive) | 0.00629 (inactive) | 2.23% (inactive) | 10.9% (inactive)
Cc1cc(C(=O)OCCO)c(C#N)c(N)n1 | 299 | 8.5% (inactive) | 9.5% (inactive) | 106 | -31.1% (inactive) | 128 | -0.132 (active) | 1.2e-05 (inactive) | 0.00497 (inactive) | 16.3% (inactive) | 18.4% (inactive)
COc1cc(/C=N/n2cnnc2)ccc1OCC(=O)N1CCOCC1 | 378 | -0.8% (inactive) | -5.1% (inactive) | 125 | -4.3% (inactive) | 112 | -0.245 (inactive) | 7.4e-07 (inactive) | 0.00585 (inactive) | 5.73% (inactive) | 19.7% (inactive)
COC(=O)CC1C(=O)NCCN1C(=O)NC1CCCCC1 (stereo not drawn) | 714 | -4.5% (inactive) | -18.8% (inactive) | 110 | -116% (inactive) | 110 | -0.559 (inactive) | -1.3e-05 (inactive) | 0.0059 (inactive) | -2.45% (inactive) | 2.41% (inactive)
CC(=O)c1cccc(S(=O)(=O)NCC(c2ccco2)N2CCCCC2)c1 (stereo not drawn) | 707 | -2% (inactive) | -10% (inactive) | 107 | -140% (inactive) | 145 | -0.62 (inactive) | -1.6e-05 (inactive) | 0.0049 (inactive) | 5.82% (inactive) | 6.55% (inactive)
COCCCNC(=O)CCn1c(=O)c2ccccc2n(CC(=O)Nc2ccc(C)cc2C)c1=O | 689 | -7.3% (inactive) | -6.5% (inactive) | 102 | -48.2% (inactive) | 111 | -0.502 (inactive) | -1.8e-05 (inactive) | 0.00709 (inactive) | 8.73% (inactive) | 19% (inactive)
Cc1ccc(NC(=O)c2ccco2)cc1NC(=O)CSc1nnc(-c2cccs2)n1C | 379 | -5.5% (inactive) | 16.8% (inactive) | 89.1 | 24.1% (inactive) | 98.1 | -0.394 (inactive) | -5.8e-05 (inactive) | 0.00449 (inactive) | 10.8% (inactive) | 14.1% (inactive)
O=C(CNC(=O)c1ccccc1C(=O)O)c1ccccc1 | 653 | 1.8% (inactive) | 9.6% (inactive) | 105 | -147% (inactive) | 124 | -0.42 (inactive) | 1.4e-05 (inactive) | 0.00616 (inactive) | -17.6% (inactive) | -49% (inactive)
CCOc1ccccc1OCC(=O)NCc1ccco1 | 375 | -3.4% (inactive) | 2.9% (inactive) | 101 | -16.4% (inactive) | 92 | -0.409 (inactive) | -4.3e-05 (inactive) | 0.00437 (inactive) | 11.5% (inactive) | 9.81% (inactive)
CCN(CCNC(=O)C1CCN(S(C)(=O)=O)CC1)c1ccccc1 | 395 | 3.8% (inactive) | -13.1% (inactive) | 113 | -24.7% (inactive) | 117 | -0.32 (inactive) | -3e-05 (inactive) | 0.00548 (inactive) | 15.1% (inactive) | 25.2% (inactive)
COc1ccccc1N1CCN(C(=O)C2CCCO2)CC1 (stereo not drawn) | 405 | 2.5% (inactive) | -0.1% (inactive) | 124 | -14.4% (inactive) | 102 | -0.442 (inactive) | -8.7e-05 (inactive) | 0.0058 (inactive) | 11.6% (inactive) | 24.6% (inactive)

From PubChem BioAssay
